According to PubChem BioAssay (NCI):
The panel holds about 83,000 compounds, 20% with a hit somewhere; the sample as a whole holds those more often.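 Note: values are percent growth. 100 is the growth of untreated cells, values between 100 and 0 indicate rising inhibition; between -100 and 0 indicates cell death.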 Calls of active or inactive are those of the source. Rule for the calls: active = growth percent below 10; inactive = the rest.

Experiments:
Experiment in all cases: NCI-60 one-dose screen, 48 h (100 = growth as untreated, 0 = no growth, -100 = all killed)
Settings in all cases: 10 µM unless noted
DU-145 prostate = test system: DU-145 prostate
K-562 leukemia = test system: K-562 leukemia
MALME-3M melanoma = test system: MALME-3M melanoma
MDA-MB-231 breast = test system: MDA-MB-231 breast
RXF 393 renal = test system: RXF 393 renal
SF-268 CNS = test system: SF-268 CNS
SF-295 CNS = test system: SF-295 CNS
SF-539 CNS = test system: SF-539 CNS
UACC-257 melanoma = test system: UACC-257 melanoma
M14 melanoma = test system: M14 melanoma
HCT-15 colon = test system: HCT-15 colon
HT29 colon = test system: HT29 colon
SNB-75 CNS = test system: SNB-75 CNS
SNB-19 CNS = test system: SNB-19 CNS
U251 CNS = test system: U251 CNS
PC-3 prostate = test system: PC-3 prostate
SK-MEL-5 melanoma = test system: SK-MEL-5 melanoma
UACC-62 melanoma = test system: UACC-62 melanoma
SK-MEL-28 melanoma = test system: SK-MEL-28 melanoma
LOX IMVI melanoma = test system: LOX IMVI melanoma

Measured: growth

CC12CCC3C(=CCc4cc(O)ccc43)C1CCC2=O (stereo not given)
inactive: DU-145 prostate 115% | K-562 leukemia 91.5% | MALME-3M melanoma 90.5% | MDA-MB-231 breast 102% | RXF 393 renal 113% | SF-268 CNS 106% | SF-295 CNS 92% | SF-539 CNS 102% | UACC-257 melanoma 113% | M14 melanoma 105% | HCT-15 colon 96.1% | HT29 colon 94.5% | SNB-75 CNS 104% | SNB-19 CNS 103% | U251 CNS 98.7% | PC-3 prostate 88.9% | SK-MEL-5 melanoma 97.5% | UACC-62 melanoma 88.9% | SK-MEL-28 melanoma 103%

C/C(=C\CCc1ccoc1)CC/C=C(\C)CCCC1COC(=O)C1 (stereo not given)
inactive: DU-145 prostate 105% | K-562 leukemia 98.4% | MALME-3M melanoma 89.5% | MDA-MB-231 breast 92.6% | RXF 393 renal 99.1% | SF-268 CNS 107% | SF-295 CNS 99% | SF-539 CNS 93.4% | UACC-257 melanoma 101% | M14 melanoma 104% | HCT-15 colon 99.2% | HT29 colon 113% | SNB-75 CNS 96.7% | SNB-19 CNS 99.6% | U251 CNS 95.6% | PC-3 prostate 91.2% | SK-MEL-5 melanoma 98.6% | UACC-62 melanoma 80% | SK-MEL-28 melanoma 96.9%

COc1cc(/C=C/C(=O)c2c(C)n([O-])c3ccccc3[n+]2=O)cc(OC)c1OC
inactive: DU-145 prostate 32.6% | K-562 leukemia 21.8% | MALME-3M melanoma 66.2% | MDA-MB-231 breast 78.9% | RXF 393 renal 53.9% | SF-268 CNS 43.6% | SF-295 CNS 46.8% | SF-539 CNS 75.5% | UACC-257 melanoma 54.4% | M14 melanoma 60.2% | HCT-15 colon 30% | HT29 colon 65.4% | SNB-75 CNS 81% | SNB-19 CNS 50.8% | U251 CNS 47.7% | PC-3 prostate 25.5% | UACC-62 melanoma 54.7% | LOX IMVI melanoma 50.9% | SK-MEL-28 melanoma 79%

COc1cc(/C=C/C(=O)CC(=O)/C=C/c2ccc(OC(=O)CCNC34CC5CC(CC(C5)C3)C4)c(OC)c2)ccc1OC(=O)CCNC12CC3CC(CC(C3)C1)C2
inactive: MALME-3M melanoma 38.6% | MDA-MB-231 breast 52.4% | SF-268 CNS 16.5% | SF-295 CNS 51% | UACC-257 melanoma 73.9% | M14 melanoma 16.5% | HCT-15 colon 46.9% | SNB-19 CNS 29.6% | U251 CNS 22.2% | PC-3 prostate 21% | UACC-62 melanoma 43.2% | SK-MEL-28 melanoma 33.6%
active: DU-145 prostate -7.16% | K-562 leukemia 7.62% | RXF 393 renal -37.7% | SF-539 CNS -18.2% | HT29 colon -70.6% | SNB-75 CNS 7.02% | LOX IMVI melanoma 0.619%

C=CCN(/C=C/CN(CC=C)CC=C)CC=C
inactive: DU-145 prostate 110% | K-562 leukemia 100% | MALME-3M melanoma 102% | MDA-MB-231 breast 90.4% | RXF 393 renal 111% | SF-268 CNS 105% | SF-295 CNS 84.3% | SF-539 CNS 99.7% | UACC-257 melanoma 108% | M14 melanoma 103% | HCT-15 colon 100% | HT29 colon 100% | SNB-75 CNS 85.8% | SNB-19 CNS 97.8% | U251 CNS 97.3% | PC-3 prostate 89.4% | SK-MEL-5 melanoma 109% | UACC-62 melanoma 101% | SK-MEL-28 melanoma 98.5%

Cc1ccc(C2=NNC(c3sc(Cl)nc3Cl)C2)cc1 (stereo not given)
active: LOX IMVI melanoma 9.94%
inactive: DU-145 prostate 95.6% | K-562 leukemia 11.7% | MALME-3M melanoma 77.6% | MDA-MB-231 breast 92.1% | RXF 393 renal 108% | SF-268 CNS 98.3% | SF-295 CNS 101% | SF-539 CNS 118% | UACC-257 melanoma 90.6% | M14 melanoma 86.5% | HCT-15 colon 77.3% | HT29 colon 107% | SNB-75 CNS 96% | SNB-19 CNS 92% | U251 CNS 99.1% | PC-3 prostate 93.6% | SK-MEL-5 melanoma 88.9% | UACC-62 melanoma 89.9% | SK-MEL-28 melanoma 102%

CC1c2ccccc2-c2ccccc2N1C (stereo not given)
inactive: DU-145 prostate 110% | K-562 leukemia 88.3% | MALME-3M melanoma 99.4% | MDA-MB-231 breast 97.4% | RXF 393 renal 116% | SF-268 CNS 105% | SF-295 CNS 109% | SF-539 CNS 50.2% | UACC-257 melanoma 114% | M14 melanoma 106% | HCT-15 colon 102% | HT29 colon 102% | SNB-75 CNS 105% | SNB-19 CNS 97.3% | U251 CNS 99.2% | PC-3 prostate 83.9% | SK-MEL-5 melanoma 107% | UACC-62 melanoma 86.6% | SK-MEL-28 melanoma 119%

Nc1nc(Nc2ccccc2SSc2ccccc2Nc2nc(N)nc(C(Cl)(Cl)Cl)n2)nc(C(Cl)(Cl)Cl)n1
inactive: DU-145 prostate 82.3% | K-562 leukemia 52.8% | MALME-3M melanoma 75% | MDA-MB-231 breast 44.1% | RXF 393 renal 67.2% | SF-268 CNS 50.5% | SF-295 CNS 27.4% | SF-539 CNS 84.3% | UACC-257 melanoma 100% | M14 melanoma 67% | HCT-15 colon 41% | HT29 colon 97.4% | SNB-19 CNS 70.2% | U251 CNS 32.1% | PC-3 prostate 44.3% | SK-MEL-5 melanoma 50.9% | UACC-62 melanoma 70% | SK-MEL-28 melanoma 89.2%
active: LOX IMVI melanoma -24.3%

Clc1ccc2[nH]cc(-c3cncn3CCc3ccccc3)c2c1
inactive: DU-145 prostate 80.9% | K-562 leukemia 26.9% | MALME-3M melanoma 43.8% | MDA-MB-231 breast 65.9% | RXF 393 renal 52.3% | SF-268 CNS 46.3% | SF-295 CNS 43.5% | SF-539 CNS 69.7% | UACC-257 melanoma 50.2% | M14 melanoma 68.6% | HCT-15 colon 51% | HT29 colon 57.3% | SNB-19 CNS 71.1% | U251 CNS 57.9% | PC-3 prostate 46.7% | SK-MEL-5 melanoma 10.8% | UACC-62 melanoma 57.4% | LOX IMVI melanoma 70% | SK-MEL-28 melanoma 69.8%

O=C(/C=C/c1cccc(O)c1)c1cccc(-n2cc(-c3ccccc3)[nH]c2=O)c1
inactive: SF-295 CNS 64.8% | UACC-257 melanoma 95.6% | M14 melanoma 64.5% | SNB-75 CNS 41.2% | SNB-19 CNS 50% | SK-MEL-5 melanoma 55.3% | UACC-62 melanoma 55.7% | SK-MEL-28 melanoma 30.8%
active: DU-145 prostate -16.9% | K-562 leukemia 1.71% | MALME-3M melanoma 0.0704% | MDA-MB-231 breast -5.57% | RXF 393 renal -62.4% | SF-268 CNS 7.61% | SF-539 CNS -27.4% | HCT-15 colon -18.9% | HT29 colon 9.73% | U251 CNS -77% | LOX IMVI melanoma -69.5%

N#Cc1c(-c2ccccc2)cc(-c2ccccc2)n(CCCC(=O)O)c1=O
inactive: DU-145 prostate 111% | K-562 leukemia 94.1% | MALME-3M melanoma 96.5% | MDA-MB-231 breast 94.9% | RXF 393 renal 91.5% | SF-268 CNS 102% | SF-295 CNS 93.2% | SF-539 CNS 102% | UACC-257 melanoma 96.5% | M14 melanoma 96% | HCT-15 colon 92.9% | HT29 colon 103% | SNB-19 CNS 98.7% | U251 CNS 93.3% | PC-3 prostate 109% | SK-MEL-5 melanoma 93.5% | UACC-62 melanoma 91% | LOX IMVI melanoma 95.4% | SK-MEL-28 melanoma 108%
